Results as given in PubChem BioAssay (Tox21).
Results filed as inconclusive are left out. Activity calls are given as the source filed them. Unless noted, the call rests on the fitted dose curve.

What was measured:
[1] = qHTS assay to identify small molecule agonists of the vitamin D receptor (VDR) signaling pathway - cell viability counter screen (AID 743224; active means well fitted curve in the direction sought with a large enough effect in the repeat runs; an effect the other way counts as inactive or inconclusive; further: series mostly up to about 63 µM; nearly all actives have a fitted effect of over 50% in size)
How it was run: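 Here cell health was gauged by luminescent ATP detection (CellTiter-Glo, 30 min RT) in VDR-bla cells that had been incubated with test compounds for 16 h at 37C and 5% CO2.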

[2] = qHTS assay to identify small molecule antagonists of the vitamin D receptor (VDR) signaling pathway - cell viability counter screen (AID 743225; active means well fitted curve in the direction sought with a large enough effect in the repeat runs; an effect the other way counts as inactive or inconclusive; further: nearly all actives have a fitted effect of over 50% in size)
How it was run: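 Parallel cytotoxicity test: VDR-UAS-bla HEK 293T, 3 nM (final) 1-alpha,25-dihydroxyvitamin D3 with test compound, 16 h, 37C. Endpoint is CellTiter-Glo luminescence in the same wells.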

[3] = qHTS assay to identify small molecule agonists of the NFkB signaling pathway - cell viability counter screen (AID 1159515); further: series mostly up to about 61 µM; nearly all actives have a fitted effect of over 55% in size
How it was run: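 5 hr compound treatment of NFkB-bla ME-180 cells (2,000/well, seeded overnight beforehand), followed by reporter substrate for 1.5 hr. CellTiter-Glo added afterward; luminescence after 30 min RT.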

[4] = qHTS assay to identify small molecule agonists of the endoplasmic reticulum stress response signaling pathway (AID 1159516; active means well fitted activation curve with a large enough effect in the signal ratio in the repeat runs, not every such curve was filed as active; the % refers to the signal ratio)
How it was run: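 Reporter HeLa cells (ESRE-beta-lactamase) underwent 5 hr compound incubation at 37 C and 5% CO2 in quantitative HTS format. Detection followed 2 hr of FRET substrate loading at room temperature.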

[5] = qHTS assay to identify small molecule agonists of the endoplasmic reticulum stress response signaling pathway - cell viability counter screen (AID 1159517);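 further: HeLa cells carrying an ER stress response element beta-lactamase reporter; series mostly up to about 61 µM; nearly all actives have a fitted effect of over 50% in size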
How it was run: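 ESRE-bla HeLa cells, 1,500 per well, seeded overnight then treated with compounds for 5 hr at 37 C. After the beta-lactamase read, viability in the same wells is measured by CellTiter-Glo luminescence after 30 min at room temperature.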

[6] = qHTS assay to identify small molecule antagonists of the retinoid-related orphan receptor gamma (ROR-gamma) signaling pathway - cell viability counter screen (AID 1159520; active means well fitted curve in the direction sought with a large enough effect in the repeat runs; an effect the other way counts as inactive or inconclusive; further: nearly all actives have a fitted effect of over 50% in size)
How it was run: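 Tet-on ROR gamma CHO cells were given compounds for 2 hr, then doxycycline hyclate at 1 uM final, and incubated 16 hr at 37 C. Viability was measured as ATP content by CellTiter-Glo luminescence.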

[7] = molecular target: Nuclear receptor ROR-gamma (Homo sapiens) (UniProt P51449); test: qHTS assay to identify small molecule antagonists of the retinoid-related orphan receptor gamma (ROR-gamma) signaling pathway (AID 1159521; active means well fitted curve in the direction sought with a large enough effect in the repeat runs; an effect the other way counts as inactive or inconclusive)
How it was run: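 Decreased RORE-driven luciferase luminescence indicates antagonism. Tet-on RORγ CHO cells received compound, then 1 uM final doxycycline 2 h later; signal read after 16 h incubation.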

[8] = qHTS assay to identify small molecule agonists of the AP-1 signaling pathway - cell viability counter screen (AID 1159525); further: nearly all actives have a fitted effect of over 55% in size
How it was run: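 AP-1-bla ME-180 cells in Opti-MEM with 0.5% dialyzed FBS, compound exposure 5 h at 37 C in 15-point titration. Viability read in the same wells as ATP content by CellTiter-Glo luminescence, normalised to tetra-n-octylammonium bromide and DMSO controls.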

[9] = qHTS assay to identify small molecule agonists of the AP-1 signaling pathway (AID 1159526)
[10] = molecular target: Retinoic acid receptor RXR-alpha (Homo sapiens) (UniProt P19793); test: qHTS assay to identify small molecule agonists of the RXR signaling pathway (AID 1159527); further: nearly all actives have a fitted effect of over 35% in size
Sequence of Retinoic acid receptor RXR-alpha (Homo sapiens) (P19793 whole entry, looked up): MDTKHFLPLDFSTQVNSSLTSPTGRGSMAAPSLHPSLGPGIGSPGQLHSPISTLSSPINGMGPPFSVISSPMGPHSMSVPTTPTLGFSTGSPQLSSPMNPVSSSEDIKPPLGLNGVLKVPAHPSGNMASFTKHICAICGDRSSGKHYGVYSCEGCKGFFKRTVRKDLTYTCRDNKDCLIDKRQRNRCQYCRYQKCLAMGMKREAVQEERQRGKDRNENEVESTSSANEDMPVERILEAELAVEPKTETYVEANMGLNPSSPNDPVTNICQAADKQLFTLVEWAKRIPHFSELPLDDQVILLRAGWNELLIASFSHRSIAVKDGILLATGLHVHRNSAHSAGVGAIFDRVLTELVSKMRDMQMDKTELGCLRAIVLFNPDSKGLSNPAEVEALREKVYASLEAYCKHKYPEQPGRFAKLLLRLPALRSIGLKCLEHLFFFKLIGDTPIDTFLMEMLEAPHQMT
How it was run: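 16 hr incubation of compound-treated RXR-alpha-UAS-bla HEK 293T cells (2% charcoal-stripped FBS, 37 C) preceded a 2 hr room-temperature LiveBLAzer FRET substrate step and blue/green fluorescence measurement.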

Measured: Potency

C[N+](C)(C)CC(=O)[O-]
inactive: all assays above

CC1=C(C(=O)Nc2ccccc2)SCCO1
inactive: all assays above

CC(C)CON=O
inactive: all assays above

Nc1ncn[nH]1
inactive: all assays above

CN(C)P(=O)(N(C)C)N(C)C
inactive: all assays above

Cn1c(-c2ccccc2)cc(-c2ccccc2)[n+]1C
inactive: all assays above

COP(=S)(OC)Oc1ccc(S(=O)(=O)N(C)C)cc1
inactive: all assays above

CN(C)c1nc(=O)n(C2CCCCC2)c(=O)n1C
inactive: all assays above

CCC/C=N/O
inactive: all assays above

CC1CC(=O)O1 (stereo not given)
inactive: all assays above

COc1ccc(CO)cc1
inactive: all assays above

CC1(C)Cc2cccc(O)c2O1
inactive: all assays above

CNC(=S)S
inactive: all assays above

CCNCC
inactive: all assays above

CCCCOC(=O)COC(=O)c1ccccc1C(=O)OCCCC
inactive: all assays above

Nc1ccc2ccccc2c1
inactive: all assays above

CCCCOCCOC(C)=O
inactive: all assays above

CC(C)(C#N)N=NC(C)(C)C#N
inactive: all assays above

ClCc1ccccn1
inactive: all assays above

C=CC(Cl)CCl (stereo not given)
inactive: all assays above

CC(O)CN(CC(C)O)CC(C)O (stereo not given)
inactive: all assays above

C[N+](C)(C)C
inactive: all assays above

C[C@]12CC[C@H]3[C@@H](CCC4=CC(=O)CC[C@@H]43)[C@@H]1CC[C@@H]2O
inactive: all assays above
